We go through 35 molecules from PubChem BioAssay.

A short description of the experiment: JC-1 mitochondrial signal, unstimulated MM1S myeloma – cell-based, JC-1 fluorescence, 24 h, 100 nL compound, profiling panel (AID 1170). Also: test concentration not given here. The note with it: MM1S mitochondrial potential, higher = more signal.
Regarding `O=C(CS)NCCCCCNC(=O)[C@@H]1C[C@@H]2C(=O)NCC(=O)N2[C@@H]1c1cccc(OCCO)c1`, the z-score was -0.249. With `O=C(CS)NCCCCCNC(=O)[C@H]1C[C@H]2C(=O)NCC(=O)N2[C@H]1c1cccc(OCCO)c1`, the z-score was determined as 0.112. Next, `CN(C)CCCCNC(=O)[C@@H]1C[C@@H]2C(=O)N[C@@H](CCCCN)C(=O)N2[C@@H]1c1ccc(O)cc1`: -1.29; `COc1ccc(CCNC(=O)[C@@]2(C)c3ccccc3C(=O)N(c3ccc(C)cn3)[C@H]2c2ccc(CO)cc2)cc1`: -0.00393. In turn, `O=C(NCCN1CCOCC1)[C@@H]1c2ccccc2C(=O)N(Cc2cc(C(F)(F)F)cc(C(F)(F)F)c2)[C@H]1c1ccc(CO)cc1` registered a z-score of -0.227. `O=C(NCc1ccccc1)[C@@H]1c2ccccc2C(=O)N(C2Cc3ccccc3C2)[C@H]1c1ccc(CO)cc1` came in with a z-score of 0.458. Next, `COCCOC(=O)N1C(=O)[C@@]2(c3cc(C#CC4(O)CCCCCC4)ccc31)[C@H](C(=O)Nc1nc3ccccc3s1)[C@H]1C(=O)O[C@H](c3ccccc3)[C@H](c3ccccc3)N1[C@@H]2c1ccccc1OCCO`: -0.876. Next, `CC1CC/C=C\[C@H]2OC34C=CCN(c5ccc6ccccc6c5)C(=O)[C@H]3N(CCO)C(=O)[C@@H]4C2C(=O)O1` (stereo not given in full): 1.19. In the case of `O=C1O[C@@H](c2ccccc2)[C@@H](c2ccccc2)N2[C@@H](c3ccc(OCCO)cc3)[C@]3(C(=O)Nc4ccc(C#CCCO)cc43)[C@@H](C(=O)NC[C@H](O)c3ccccc3)[C@H]12`, the z-score is -0.468. `O=C1OCCC/C=C\[C@H]2OC34C=CCN(c5ccc6ccccc6c5)C(=O)[C@H]3N(CCCCCO)C(=O)[C@@H]4C12` (stereo not given in full): the z-score is -0.505. Next, `CC(C)CNC(=O)[C@@]1(Cc2ccccc2I)c2ccccc2C(=O)N(Cc2ccccc2C(F)(F)F)[C@H]1c1ccc(CO)cc1`: -0.167; `C#CCOc1ccc(C[C@@H](C(=O)OC)N(CC#C)[C@@H](/C=C/C2CC2)[C@H](O)Cc2ccccc2)cc1`: -0.524; `CCOC(=O)[C@H]1C/C=C/C[C@H](C(=O)OCC)C(=O)O[C@H]2[C@@H](OC)O[C@H](CO)[C@@H](OC(=O)c3ccc(Br)cc3)[C@@H]2OC1=O`: -1.3. For `O=C1[C@@]23C=C(Br)[C@H](C[C@@H]2COC3)[C@]12CO2`, the z-score was -2.19. Next, `O=C1NC(=O)C2C1C=CC(C(O)c1ccc(-c3ccccc3)s1)N2Nc1ccc(Cl)cc1Cl` (stereo not given): -0.247; `C=C(C(=O)CC[C@H](OC(C)=O)c1ccccc1OCCO)C(C)C`: -1.19. Take `O=C1C2C=CC(C(O)COCc3ccccc3)N(Nc3ccc([N+](=O)[O-])cc3)C2C(=O)N1c1ccccc1` (stereo not given): the z-score was -1.01. On to `COCC(=C=CC[C@H](O)c1cccc(OCCO)c1)CCO`, for which the z-score is -0.451.

`NCCCCCCNC(=O)[C@H]1C[C@H]2C(=O)N[C@@H](Cc3ccccc3)C(=O)N2[C@H]1c1cccc(OCCO)c1` came in with a z-score of -0.531. Next, `CCCCCN1CC=CC23O[C@@H]4C=CCOC(=O)[C@@H]4[C@H]2C(=O)N(C(C)CO)[C@@H]3C1=O` (stereo not given in full): -0.212. `CC(c1ccccc1)C(O)C1C=CC2C(=O)N(C)C(=O)C2N1NC(=O)OC(C)(C)C` (stereo not given) registered a z-score of 0.772. Next, `COCCCNC(=O)[C@@H]1c2ccccc2C(=O)N(Cc2ccccc2)[C@H]1c1ccc(CO)cc1`: 0.282.

The molecule `COCCOC(=O)N1C(=O)[C@@]2(c3cc(C#CCCO)ccc31)[C@H](c1ccc(OCCO)cc1)N1[C@H](c3ccccc3)[C@H](c3ccccc3)OC(=O)[C@H]1[C@@H]2C(N)=O` returned a z-score of -0.0462. Take `COc1ccc(C(=O)Nc2ccc(CN3C(=O)[C@]4(O[C@H](CC(=O)N5CCC[C@H]5CO)[C@@H]([Si](C)(C)c5ccc(OC)cc5)[C@@H]4C)c4ccccc43)cc2)cc1`: the z-score was -2.1. Next, `C=CC[C@]1(C(N)=O)COC(c2ccc(OCCCO)cc2)=N1`: -0.753. The molecule `COC(=O)[C@@]1(Cc2ccccc2)[C@H]2c3cc(C(=O)N(C)C)n(CCc4c[nH]c5ccc(O)cc45)c3C[C@H]2CN1C(=O)c1ccccc1` showed a z-score of -1.57.

`COc1ccc(C#Cc2ccc3c(c2)[C@]2(C(=O)N3)[C@H](c3ccc(O)cc3)N3[C@H](c4ccccc4)[C@H](c4ccccc4)OC(=O)[C@H]3[C@@H]2C(=O)N2CCc3cc(OC)c(OC)cc3C2)cc1` showed a z-score of -0.418.

Regarding `O=C1OCCC=C[C@H]2OC34C=CCN(Cn5nnc6ccccc65)C(=O)[C@H]3N(CCO)C(=O)[C@@H]4C12` (stereo not given in full), the z-score is -0.0431. Next, `CC(C)Cc1ccc(CN2CC[C@@H](N)C2)cc1`: -2.86; `C[N+](C)(C)CCCCCCNC(=O)[C@H]1C[C@H]2C(=O)N[C@@H](Cc3ccccc3)C(=O)N2[C@H]1c1cccc(OCCO)c1`: -0.545.

Molecule `CO[C@H]1O[C@H](CO)[C@@H](OC(=O)Nc2ccc(Oc3ccccc3)cc2)[C@H](OC(=O)Nc2ccc3c(c2)OCO3)[C@@H]1OC(=O)Nc1ccc2c(c1)OCO2` yielded a z-score of -0.751. `C=C(CCCC)/C(=C/C[C@@H](OC(C)=O)c1ccccc1OCCO)c1cc(C(=O)OC)ccc1OC`: the z-score came to 0.234. Next, `C=CCC(OC(C)=O)[C@@H]1[C@@H](N(Cc2cc3ccccc3o2)C(=O)Cc2ccc(OC)cc2)c2cc(OCCCO)ccc2N1C(=O)c1ccc2ccccc2c1` (stereo not given in full): 1.11; `O=C1C2C=CC(C(O)c3c(F)cccc3Cl)N(Nc3ccccc3F)C2C(=O)N1c1ccccc1` (stereo not given): -0.298; `CN(C)C(=O)[C@]1(Cc2ccccc2)N=C(c2ccc(OCCCO)cc2)O[C@@H]1c1ccccc1N=[N+]=[N-]`: -2.37.
